High-throughput results: PubChem BioAssay, several laboratories
Most compounds without a hit are left out; they make up all but 27% or so of the library.
CYP2C9 activ: activators of human CYP2C9; recombinant CYP2C9, luciferin-H conversion, luminescence; hits give high values; factor 1 = untreated enzyme, 0 = blocked; activation factor at 5 µM; 1.4% of 96,000 active; AID 1024;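 active = activation factor of 2 or more for CYP2C9 at a 5 µM dose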;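 also: 0 = sulfaphenazole-blocked wells and 1 = vehicle-only wells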
Target sequence (P11712 whole entry, looked up): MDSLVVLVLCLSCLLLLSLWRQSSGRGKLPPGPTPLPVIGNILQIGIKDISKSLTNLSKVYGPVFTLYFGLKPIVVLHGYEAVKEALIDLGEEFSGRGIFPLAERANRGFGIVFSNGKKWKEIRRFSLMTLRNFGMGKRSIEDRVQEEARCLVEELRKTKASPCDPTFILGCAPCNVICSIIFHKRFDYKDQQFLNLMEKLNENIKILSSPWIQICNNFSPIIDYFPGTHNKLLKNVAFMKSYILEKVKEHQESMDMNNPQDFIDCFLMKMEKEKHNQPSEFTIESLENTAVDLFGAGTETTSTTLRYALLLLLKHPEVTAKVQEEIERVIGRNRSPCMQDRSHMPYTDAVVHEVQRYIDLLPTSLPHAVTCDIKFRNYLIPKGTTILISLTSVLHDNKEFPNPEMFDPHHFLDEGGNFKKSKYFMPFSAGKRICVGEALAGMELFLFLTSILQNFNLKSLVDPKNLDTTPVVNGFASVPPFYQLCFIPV
CYP2C9 inhib: human CYP2C9 inhibition; P11712; CYP2C9 Supersomes, luciferin-H conversion, luminescence; inhibition, % at 5 µM; 20% of 96,000 active; AID 777;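 active = blocking of liver enzyme CYP2C9 beyond about 50% at 5 µM, limit read from the data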
CYP2C19 act: cytochrome P450 2C19 (human) activation. AID 1025. recombinant CYP2C19, luciferin-H EGE luminescence; hits give high values; 0 = fully inhibited enzyme, 1 = untreated enzyme. activation factor at 5 µM. 96,000 tested, under 10 active;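 active = activation factor of at least 2 at 5 µM in the primary screen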;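 also: 0 = wells with 2.5 mM tranylcypromine and 1 = vehicle-only wells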
EphB4 ephrin blk: antagonists of human EphB4-ephrin-B2 interaction; inhibition, % at 7 µM; P54760; 0.15% of 97,000 active; EphB4 LBD / TNYL-RAW-Alexa532 peptide, fluorescence polarization;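 active = inhibition above the screen-wide mean inhibition plus 3 SD, cut at about 15% in these data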;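 also: 0% = DMSO wells and 100% = excess unlabeled TNYL-RAW peptide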
CYP2C19 inh: human CYP2C19 inhibition; P33261; CYP2C19 Supersomes, luciferin-H EGE luminescence, 30 min; inhibition, % at 5 µM; 21% of 96,000 active; AID 778;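 active = CYP2C19 inhibition above a set limit at 5 µM in the primary screen, cut at about 50% in these data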;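 also: plate controls were negative control wells for no effect and 2.5 mM tranylcypromine positive control for full effect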
Starred values were filed as active, the others as inactive; . = not tested or not shown.

SMILES	CYP2C9 activ	CYP2C9 inhib	CYP2C19 act	EphB4 ephrin blk	CYP2C19 inh
c1ccc2c(c1)nnn2Cc1nnc2sc(-c3ccncc3)nn12	0.4	57*	0.2	-3	78*
Cn1cc(S(=O)(=O)CC(=O)N2CCc3ccccc32)c2ccccc21	0.6	42	0.3	1	67*
CCCC(=O)Nc1ccc(Cl)c(NC(=O)c2ccco2)c1	0.6	35	0.6	-1	38
COc1ccccc1CC1(C)NC(=O)N(CC(=O)N2CCc3ccccc3C2)C1=O (stereo not drawn)	0.3	70*	0.9	2	12
O=C(CCC(=O)OCC(=O)c1cccc([N+](=O)[O-])c1)Nc1ccccc1Cl	1.2	-16	1.1	-4	-7
CCOC(=O)Cc1csc(NC(=O)CS(=O)(=O)Cc2ccccc2)n1	0.5	49	0.8	8	20
CS(=O)(=O)Nc1ccccc1C(=O)Nc1ccccc1Cl	.	.	.	-4	.
N#Cc1c(NC(=O)CSc2ncccn2)oc(-c2ccccc2)c1-c1ccccc1	.	.	.	9	.
Cc1ccc2nc(SCc3nc4c(cnn4-c4ccccc4)c(=O)[nH]3)[nH]c2c1	0.9	8	1	0	0
CCSc1nc2ccccc2[nH]1	1.3	-27	1.1	5	-6
CCOCc1cn(CC(=O)c2ccc([N+](=O)[O-])cc2)c(C)nc1=N	1.4	-37	1.2	1	-17
O=C(Nc1nccs1)c1ccc(S(=O)(=O)NCc2cccs2)cc1	0.3	70*	0.6	4	36
CCCS(=O)(=O)N1CCC(C(=O)N2CCN(C(=O)OCC)CC2)CC1	1.1	-6	1.1	-7	-10
O=C(c1ccco1)N1CCN(c2ccccc2F)CC1	1.2	-16	0.9	6	14
N#CCCn1cc(C(CC(=O)c2ccc(Br)cc2)C(=O)O)c2ccccc21 (stereo not drawn)	0.4	58*	0.7	6	29
Cn1c(-c2ccc(Br)o2)nc2ccccc21	0.6	38	0.3	4	75*
COc1ccc(OC)c(S(=O)(=O)Nc2ccc3oc4c(c3c2)C(=O)CCC4)c1	0.1	94*	0.4	0	57*
Cc1cc(C)nc(N(C#N)Cc2ccccc2Cl)n1	2.8*	-177	0.3	-3	68*
COc1ccc2c(c1)C=C(C(=O)NCc1ccc(Cl)cc1)CO2	0.4	62*	0.5	-11	53*
CCn1c(SCC(=O)c2ccc(Cl)cc2)nnc1C(C)C	1.2	-16	0.2	-5	77*
CC1CCCCN1CCNC(=O)C1CC(=O)N(c2ccc(F)c(Cl)c2)C1 (stereo not drawn)	1.1	-8	1.1	-5	-6
CCOc1ccccc1NC(=O)C1CCCN1C(=O)OCc1ccccc1 (stereo not drawn)	0.7	29	0.6	.	36
O=C(NCc1ccccc1)c1ccc2c(c1)C(=O)N(Cc1ccncc1)C2=O	0.1	90*	0.3	2	71*
CCn1cc(C(=O)NCC2CCCO2)c(=O)c2cc(S(=O)(=O)N(C)C3CCCCC3)ccc21 (stereo not drawn)	0.4	61*	0.8	-3	22
COc1ccc(CN2CCN(c3ncccn3)CC2)c(OC)c1	0.9	7	0.5	.	45
SMILES	CYP2C9 activ	CYP2C9 inhib	CYP2C19 act	EphB4 ephrin blk	CYP2C19 inh
Cc1ccc(C(=O)NCC(C)(C)O)cc1	.	.	.	-7	.
Cc1ccc(-c2nnc3n2CCCCC3)cc1	1.1	-11	1.1	3	-10
CCOC(=O)C1CCN(S(=O)(=O)Cc2ccc(Cl)cc2)CC1	0.1	93*	0.1	6	87*
CCCCNC(=O)OCC(CC)NC(=O)OC(C)C (stereo not drawn)	0.8	20	0.5	2	53*
COc1cc2c(cc1OC)CN(c1ccc(-c3ccccc3OC)nn1)CC2	2.4*	-140	0.4	.	62*
CCOc1ccccc1C(=O)NC(C(=O)OCC(=O)Nc1nnc(-c2ccccc2)o1)C(C)C (stereo not drawn)	0.8	20	0.8	8	16
CN(C)/C=C1\C(=O)N(c2ccc(Cl)cc2)CS1(=O)=O	0.9	13	0.9	-1	9
Cn1nc(C(F)(F)F)c(C(=O)Nc2ccc(F)cc2F)c1Sc1ccc(Cl)cc1	0.8	24	0.4	-3	61*
Cc1cc(NC(=O)COc2cccc(C)c2C)no1	0.7	27	0.8	4	20
Cc1ccc(S(=O)(=O)NCCCN2CCOCC2)c(C)c1	1.6	-56	0.4	.	64*
Cc1noc(NC(=O)c2ccccc2Cl)c1C#N	0.9	11	0.6	0	42
CCCCNC(=O)c1sc(=S)n2c1[nH]c(=O)c1ccccc12	0.1	94*	0.8	4	18
CC(=O)Nc1ccc(NC(=O)CSc2nnc(C3CC3)n2C)cc1	1.1	-6	1.2	-11	-16
C=CCn1c(=O)c(C(=O)Nc2ccccc2OC)c(O)c2ccccc21	0.9	6	1	.	-2
Cc1occc1C(=O)NC1CCCc2ccccc21 (stereo not drawn)	0.5	47	0.3	-7	71*
CN(C)S(=O)(=O)c1cccc(-c2nnc(-c3ccccc3)o2)c1	0.1	92*	0.5	-3	48
O=C(OCC(=O)N1CCN(C(=O)c2ccco2)CC1)c1cc(-c2ccc(Cl)c(Cl)c2Cl)nc2ccccc12	0.3	69*	0.6	2	40
COCCCNC(=O)CCn1c(=O)c2ccccc2n(CC(=O)Nc2ccccc2C)c1=O	0.6	41	1.1	-8	-9
COc1ccc(-c2ccc(SCC(=O)NCc3ccco3)nn2)cc1OC	0.7	32	0.7	11	29
C=C(C)c1cccc(C(C)(C)NC(=O)N2CCCCC2CC)c1 (stereo not drawn)	0.1	89*	0.5	5	51*
CC1=C(C(=O)OCc2ccc3c(c2)OCO3)C(c2ccc(F)cc2)NC(=O)N1 (stereo not drawn)	0.5	52*	0.7	-3	33
O=C1NC2=C(CCc3ccccc32)C(c2ccc(Br)cc2)N1 (stereo not drawn)	0.5	54*	0.3	4	65*
CCCCn1c(SCC(=O)Nc2nc(C)cs2)nnc1-c1cccnc1	1.1	-6	1	-1	0
CCOC(=O)C(=CNCC(=O)O)C(=O)OCC	1.1	-7	1.1	-5	-5
Cc1cc(C(=O)NNC(=S)NC(C)c2ccccc2)c2ccccc2n1 (stereo not drawn)	0.4	55*	1	10	-4
COCC(C)n1c(-c2ccc3c(c2)NC(=O)CO3)csc1=Nc1ccc(OC(F)F)cc1 (stereo not drawn)	0.3	69*	0.8	4	16
O=C(CCCCn1c(=O)c2ccccc2n(Cc2ccc(F)cc2)c1=O)NCc1ccco1	0.2	85*	0.2	-5	81*
COc1ccc(OC)c(-n2c(SCC(=O)NCc3ccco3)nnc2-c2c[nH]c3ccccc23)c1	0.3	66*	0.6	3	39
Cc1cccc(CSc2nnc(-c3ccccn3)n2N)c1	1.4	-42	0.4	-8	60*
